{"source": "PubChem BioAssay (NCI)", "note": "This is part of a sample that, as a whole, favours compounds with a hit. Of some 83,000 tested, about 20% had one in any assay.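 Single-dose data. Exposure time 48 hours. Values below 10 considered active.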 Unmarked numbers belong to inactive results. Activity calls are given as the source filed them."}
{"tested_on": "HOP-62 NSCLC", "test": "NCI-60 one-dose screen, 48 h (100 = growth as untreated, 0 = no growth, -100 = all killed)", "details": "10 µM unless noted", "protocol": "Growth inhibition of the HOP-62 human Non-Small Cell Lung tumor cell line is measured as a screen for anti-cancer activity. Cells are grown in 96 well plates and exposed to the test compound for 48 hours. Compounds are tested at a single concentration, which is 10^-5 M for most compounds. The reported endpoint is percent growth (GI% or GIPRCNT), where numbers from 0 - 100% represent growth inhibition, and numbers from -100% - 0 represent cell death. For example, a value of 40 represents 60% growth inhibition. A value of 0 means no net growth occurred over the course of the experiment. A value of -40 indicates 40% of cells at the beginning of the experiment died by the end of the experiment. A value of -100 means all cells are dead at the end of the experiment.\nNCI-60 Human Tumor Cell Lines Screen was performed using the standard one-dose NCI protocol, which is described in more detail at https://dtp.cancer.gov/discovery_development/nci-60/default.htm.\nCompounds with GIPRCNT values below 10 were considered active. Activity score was based on GIPRCNT using the following formula: […]\nScore is 0 for GIPRCNT values of 100 or above, 50 for GIPRCNT values of 0, and 100 for GIPRCNT values of -100."}
{"smiles": "OC1(c2ccccc2F)c2ccccc2C2=NCCN21", "note": "(stereo not given)", "growth": "84.9%"}
{"smiles": "C1CNC2CCCC2C1", "note": "(stereo not given)", "growth": "102%"}
{"smiles": "O=C(Nc1ccc(S(=O)(=O)F)cc1)Oc1ccccc1", "growth": "93.3%"}
{"smiles": "ClCCN(CCCl)c1ccc(/C=C\\c2ccnc3ccccc23)cc1", "growth": "120%"}
{"smiles": "C=CC(O)CN1CC1CC", "note": "(stereo not given)", "growth": "101%"}
{"smiles": "CNC(=O)Oc1cc(C(C)C)ccc1Sc1ccc(C(C)C)cc1OC(=O)NC", "growth": "75.9%"}
{"smiles": "CCC(C)/C=C(C)/C=C/C(=O)c1c(O)c(-c2ccc(O)cc2)c[nH]c1=O", "note": "(stereo not given)", "growth": "60.8%"}
{"smiles": "C1CN1c1nc(N2CC2)nc(N2CC2)n1", "growth": "31.3%"}
{"smiles": "CCOC(=O)C1(c2ccccc2)CCN(CC(=O)c2ccc(NC(C)=O)cc2)CC1", "growth": "99.9%"}
{"smiles": "Oc1ccc(O)c2c1C1(Cl)C(Cl)=C(Cl)C2(Cl)C1(Cl)Cl", "growth": "47.4%"}
{"smiles": "CC(=O)O[C@H]1CC[C@H]2[C@@H]3CC[C@H]4CC=C(C)C[C@]4(C)[C@H]3CC[C@]12C", "growth": "98.9%"}
{"smiles": "NC(Cc1ccc2c(c1)OCO2)c1ccc2c(c1)OCO2", "note": "(stereo not given)", "growth": "105%"}
{"smiles": "Nc1cccc2c1Oc1ccccc1O2", "growth": "102%"}
{"smiles": "CCOCC1(CCc2ccccc2)C(=O)NC(=S)NC1=O", "growth": "104%"}
{"smiles": "C[C@]12CC[C@H]3[C@@H](C[C@@H]4N=C(c5ccc(O)cc5)S[C@@]45C[C@H](O)CC[C@]35C)[C@@H]1CC[C@@H]2O", "growth": "46.7%"}
{"smiles": "CCC(CC)(c1ccccc1)C(OC(N)=O)c1ccccc1", "note": "(stereo not given)", "growth": "84.7%"}
{"smiles": "NC(=O)C(Br)CBr", "note": "(stereo not given)", "growth": "-40.8% (active)"}
{"smiles": "[O]=[Sn]([CH]1CCCCC1)[CH]1CCCCC1", "growth": "-91.8% (active)"}
{"smiles": "OB([O][Hg][c]1ccccc1)[O][Hg][c]1ccccc1", "growth": "-90.3% (active)"}
{"smiles": "C[C@@H]1O[C@@H](O[C@H]2CC[C@@]3(C)[C@H](CCC4[C@@H]3C(O)C[C@]3(C)[C@@H](c5ccc(=O)oc5)CC[C@]43O)C2)[C@H](O)[C@H](O)[C@H]1O", "note": "(stereo not given in full)", "growth": "-100% (active)"}
{"smiles": "CC(C)N=C(NC(C)C)N1CC1", "growth": "108%"}
{"smiles": "CCC[CH2][Sn]1([CH2]CCC)[O]C(=O)c2cccc([N+](=O)[O-])c2C(=O)[O]1", "growth": "-90.7% (active)"}
{"smiles": "CC(=O)OC1CCC2(C)C(=CCC3C4CC(CN5CC5)C(=O)C4(C)CCC32)C1", "note": "(stereo not given)", "growth": "121%"}
{"smiles": "COc1ccccc1N1CCN(CCc2c[nH]c3cc4c(cc23)OCO4)CC1", "growth": "63.2%"}
{"smiles": "CCC1([N+](=O)[O-])COP(=O)(NCc2cccnc2)OC1", "note": "(stereo not given)", "growth": "103%"}
{"smiles": "CC(=O)[O][Hg][c]1ccccc1", "growth": "-87.9% (active)"}
{"smiles": "CNC(C)Cc1ccccc1", "note": "(stereo not given) (tested in a mixture with another compound)", "growth": "98%"}
{"smiles": "O=C(NCCNC(=O)c1ccc([As](O)O)cc1)c1ccc([As](O)O)cc1", "growth": "105%"}
{"smiles": "O1[As]2O[As]3O[As]1O[As](O2)O3", "growth": "-41.6% (active)"}
{"smiles": "NCCc1cc(O)c(O)cc1O", "growth": "105%"}
{"smiles": "CC1(C)CC(=O)CC(C)(C)N1N=O", "growth": "97.3%"}
{"smiles": "[Cl][Hg][n]1cnc2c(Cl)c(Cl)c(Cl)cc21", "growth": "109%"}
{"smiles": "N#C[Se]CCN1C(=O)C2C(C1=O)[C@H]1C=C[C@@H]2S1", "note": "(stereo not given in full)", "growth": "-63.3% (active)"}
{"smiles": "NC(=O)C(Cl)Cl", "growth": "102%"}
{"smiles": "CCC(/C=C(C)/C=C/C(=O)c1c(O)c(-c2ccc(O)cc2)c[nH]c1=O)CO", "note": "(stereo not given)", "growth": "98%"}
{"smiles": "Nc1c(Br)cc2c3c(cccc13)-c1ccccc1-2", "growth": "82.9%"}
{"smiles": "CC1(C)N=C(N)N=C(N)N1c1ccc(CCCCc2ccc(S(=O)(=O)F)cc2)cc1", "growth": "31.9%"}
{"smiles": "O=C(O)C1[O][Sb][O]C1C(=O)O", "note": "(stereo not given)", "growth": "109%"}
{"smiles": "CC(C)CCC[C@@H](C)[C@H]1CC[C@H]2[C@@H]3CC=C4C[C@@H](OC(=O)Cc5ccc(N(CCCl)CCCl)cc5)CC[C@]4(C)[C@H]3CC[C@]12C", "growth": "105%"}
{"smiles": "Cc1ccc(C(=O)C2CN(C)CCC2(O)c2ccc(C)cc2)cc1", "note": "(stereo not given)", "growth": "140%"}
